The list is not random: actives were taken first. Their share in the collection is about 0.92%.
Mtb hypoxia inh: PubChem AID 1159583; fluorescence inhibition, % (concentration not given with the values); hit rate 0.1% among 300,000; M. tuberculosis hypoxia-regulated fluorescent reporter, fluorescence; in the data active = fluorescence inhibition mostly above about 23%, no sharp cut-off; inactive = mostly below about 17%
UGM FP inh: M. tuberculosis UGM enzyme inhibitors, primary screen, biochemical, fluorescence polarization, single point; UDP-galactopyranose mutase (Mycobacterium tuberculosis (strain ATCC 25618 / H37Rv)), …; purified UGM, fluorescence polarization probe displacement; inhibition, % at 10 µM; hit rate 0.06% among 320,000; AID 504406, 2011; in the data active = inhibition above about 10%, passing the limit was not always enough
RecA splice inh: Mtb RecA intein splicing inhibitors, primary screen, biochemical, fluorescence, HTS; Protein RecA (Mycobacterium tuberculosis (strain ATCC 25618 / H37Rv)), P9WHJ3; hit rate 0.75% among 290,000; cell-free RecA intein splicing; inhibition, % (test concentration not listed); AID 2221, 2009; in the data active = inhibition above about 30%
Target sequence (P9WHJ3 whole entry, looked up, canonical isoform): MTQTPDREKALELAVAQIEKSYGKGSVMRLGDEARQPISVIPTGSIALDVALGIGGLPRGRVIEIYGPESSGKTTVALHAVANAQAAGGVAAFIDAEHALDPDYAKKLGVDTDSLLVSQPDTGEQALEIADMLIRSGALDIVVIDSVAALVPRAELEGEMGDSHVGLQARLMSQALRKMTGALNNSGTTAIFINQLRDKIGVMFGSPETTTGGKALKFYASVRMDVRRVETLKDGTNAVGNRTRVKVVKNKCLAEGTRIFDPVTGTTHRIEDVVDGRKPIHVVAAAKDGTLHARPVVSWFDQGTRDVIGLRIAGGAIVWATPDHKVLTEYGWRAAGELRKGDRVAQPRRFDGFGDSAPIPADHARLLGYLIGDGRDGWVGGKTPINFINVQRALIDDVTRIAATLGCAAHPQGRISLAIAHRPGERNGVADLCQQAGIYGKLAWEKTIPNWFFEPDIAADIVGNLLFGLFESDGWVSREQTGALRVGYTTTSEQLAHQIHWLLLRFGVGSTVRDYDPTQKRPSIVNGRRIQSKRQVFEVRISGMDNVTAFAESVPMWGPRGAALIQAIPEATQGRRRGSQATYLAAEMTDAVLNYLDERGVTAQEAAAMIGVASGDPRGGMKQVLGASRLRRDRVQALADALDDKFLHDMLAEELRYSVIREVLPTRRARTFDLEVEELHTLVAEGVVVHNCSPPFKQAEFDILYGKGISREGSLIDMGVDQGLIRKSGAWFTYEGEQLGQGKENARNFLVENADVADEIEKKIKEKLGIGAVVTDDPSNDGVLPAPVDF
Rv3671c inh: Rv3671c serine protease inhibitors, primary screen, biochemical, fluorescence polarization, M. tuberculosis H37Rv; inhibition, % at 5.96 µM; hit rate 0.048% among 320,000; AID 2606, 2010; in the data active = inhibition above about 38%;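 also: extracellular domain of Rv3671c used as enzyme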
FadD28 FP inh: inhibitors of FadD28 bisubstrate probe binding, primary screen, biochemical, fluorescence polarization, single point; Mycobacterium tuberculosis FadD28 fatty-acid-AMP ligase; hit rate 0.22% among 360,000; inhibition, % at 12.5 µM; in the data active = inhibition above about 8.5%, passing the limit was not always enough
GFP chromophore: counter-screen: blocks GFP chromophore formation, dose response, counter-screen, biochemical, fluorescence, homogeneous. shares compounds with RecA splice inh. EC50, µM. hit rate 83% among 2,100. cell-free GFP chromophore formation; call rule not given here
Each line names hits and unclear results; the compound was inactive in the other large screens (follow-up assays come after a bar, where shown).

CC1(C)OC2C(CO)OC(n3cc(Br)c(=O)[nH]c3=O)C2O1 (stereo not given)	none (no result: UGM FP inh, RecA splice inh, Rv3671c inh, FadD28 FP inh)
Cc1[nH]n2c(=O)c3c(nc2c1-c1ccc(F)cc1)CCCC3	none
CC(=NN)c1c(-c2ccccc2)c2cc(C)ccc2[nH]c1=O	none (no result: UGM FP inh, RecA splice inh, Rv3671c inh, FadD28 FP inh)
O=C(Cc1ccccn1)c1ccc(Cl)cc1	none (no result: Mtb hypoxia inh)
COc1ccc(C(=O)NN=Cc2cc3ccccc3[nH]c2=S)cc1	none (no result: UGM FP inh, RecA splice inh, Rv3671c inh, FadD28 FP inh)
COc1ccccc1NC1=C(N2CCCCC2)C(=O)c2ccccc2C1=O	RecA splice inh 79 | GFP chromophore 17
COC(=O)NN=Cc1ccc(OCCSc2ccc(Cl)cc2)c(OC)c1	none (no result: UGM FP inh, RecA splice inh, Rv3671c inh, FadD28 FP inh)
FC(F)(F)c1ccc(C2[C@H]3CN(Cc4ccc(-c5ccccc5)cc4)[C@H](c4ccccc4)C34CC2(c2cccnc2)C4)cc1 (stereo not given in full)	none (no result: Mtb hypoxia inh, FadD28 FP inh)
Cc1[nH][nH]c(=O)c1C(c1c(C)[nH][nH]c1=O)c1cn(Cc2ccc(F)cc2)c2ccccc12	none (no result: RecA splice inh)
CC1=C(CC(=O)c2ccc(Cl)cc2)C(=O)c2ccccc2C1=O	RecA splice inh 68.4 | GFP chromophore 11.3
O=C1C(Nc2cccc(O)c2)=C(N2CCCCC2)C(=O)c2ccccc21	RecA splice inh 79 | GFP chromophore 3
CON=CC(C#N)=Cc1cc(C(=O)c2ccc(F)cc2)cn1C	none (no result: UGM FP inh, RecA splice inh, Rv3671c inh, FadD28 FP inh)
CCOC1OC(C(N)=O)=CC(C2CC2)C1CCCO (stereo not given)	none (no result: UGM FP inh, RecA splice inh, Rv3671c inh, FadD28 FP inh)
C=CCOc1ccccc1CN(C(=O)CCl)c1ccc2c(c1)OCO2	RecA splice inh 81 (no result: Mtb hypoxia inh) | GFP chromophore 8.3
Oc1ccc(N=Cc2ccc(OCc3ccccc3)cc2)cc1	RecA splice inh 46.3 | GFP chromophore inactive
O=c1cc(-c2ccc(F)cc2)[nH][nH]1	RecA splice inh 98 | GFP chromophore 2.3
Oc1ccc(O)c(Cc2nc3ccccc3s2)c1	RecA splice inh 31 | GFP chromophore inactive
C/C(CC(=O)Nc1ccccn1)=N\NC(=O)Cc1cccc2ccccc12	RecA splice inh 87 (no result: Mtb hypoxia inh) | GFP chromophore 8.6
O=C1C=C(NCc2ccccc2)c2ccccc2C1=O	RecA splice inh 92.2 (no result: UGM FP inh, Rv3671c inh) | GFP chromophore 0.859
O=c1cc(-c2ccccc2)[nH][nH]1	RecA splice inh 97 | GFP chromophore 2.2
O=C(Nc1ccc(Cl)cc1)/C(=C/c1cccc(O)c1)c1nc2ccccc2s1	RecA splice inh 46.4 | GFP chromophore 20.6
O=C(Cc1cc(=O)[nH][nH]1)N/N=C/c1c(Cl)cccc1Cl	RecA splice inh 69.9 (no result: Mtb hypoxia inh) | GFP chromophore 12.2
CC1CN(C(C)CO)C(=O)c2cc(NC(=O)CCN3CCOCC3)ccc2OC1CN(C)S(=O)(=O)c1ccc(F)cc1 (stereo not given)	none (no result: UGM FP inh, RecA splice inh, Rv3671c inh, FadD28 FP inh)
COc1cc(/C=C2/C(=O)N(c3ccccc3)N=C2C)ccc1OS(=O)(=O)c1ccccc1	RecA splice inh 69.7 (no result: Mtb hypoxia inh, FadD28 FP inh) | GFP chromophore 1.85
S=C(Nc1ccc(Cl)cc1)c1nc2ccccc2s1	none (no result: Mtb hypoxia inh)
CC1CN(C(C)CO)C(=O)c2cccc(NC(=O)Nc3ccc(C(F)(F)F)cc3)c2OC1CN(C)C(=O)NC1CCCCC1 (stereo not given)	none (no result: UGM FP inh, RecA splice inh, Rv3671c inh, FadD28 FP inh)
Cc1cc(C(=O)Cn2ncc(Cl)c(Cl)c2=O)c(C)n1CC(F)(F)F	RecA splice inh 36.1 (no result: Mtb hypoxia inh) | GFP chromophore 5.97
O=[N+]([O-])c1cc(O)c2ncccc2c1	RecA splice inh 36.8 (no result: FadD28 FP inh) | GFP chromophore 11.8
Cc1[nH][nH]c(=O)c1C(c1ccc(F)cc1)c1c(C)[nH][nH]c1=O	RecA splice inh 97.8 | GFP chromophore 0.616
Cc1ccc(C(C[N+](=O)[O-])c2c(C)[nH]n(-c3ccccc3)c2=O)cc1 (stereo not given)	RecA splice inh 92.7 | GFP chromophore 7.29
CCOC(=O)c1c(NC(=S)N2CCCCC2)sc2c1CCN(C(=O)OCC)C2	RecA splice inh 33.3 (no result: Mtb hypoxia inh) | GFP chromophore 25.2
COc1cccc(-c2c(C(=O)NN=Cc3ccc(C)o3)nnn2-c2nonc2N)c1	none (no result: UGM FP inh, RecA splice inh, Rv3671c inh, FadD28 FP inh)
C=CC(CC(C)C)N(Cc1ccccc1)S(=O)(=O)N(Cc1ccccc1)C(C=C)CC(C)C (stereo not given)	none (no result: UGM FP inh, RecA splice inh, Rv3671c inh, FadD28 FP inh)
CCN(CC)CCOc1ccc(/C(=C(\Cl)c2ccccc2)c2ccccc2)cc1	RecA splice inh 36 (no result: Mtb hypoxia inh) | GFP chromophore 18
COC(=O)C1=C(c2ccc(OC)c(OC)c2)CC2CCC1N2C(=O)NCc1ccc(F)cc1 (stereo not given)	none (no result: UGM FP inh, RecA splice inh, Rv3671c inh, FadD28 FP inh)
CC1=NN(c2cccc(F)c2)C(=O)/C1=C/c1ccc(N(C)C)cc1	none
COc1ccc(C(c2c(C)[nH]n(-c3ccccc3)c2=O)c2c(C)[nH]n(-c3ccccc3)c2=O)cc1OC	RecA splice inh 98.4 | GFP chromophore 1.27
Cc1ccc(N2NC(=O)/C(=C/c3ccc(-c4ccc(Cl)c(C(=O)O)c4)o3)C2=O)cc1C	none
Nc1ccc2nc(Cc3ccccc3)[nH]c2c1	RecA splice inh 29.8 (no result: Mtb hypoxia inh) | GFP chromophore inactive
c1ccc(Nc2nc(NCc3ccco3)c3ccccc3n2)cc1	RecA splice inh 38 | GFP chromophore 26
COC1(OC)C(/C=C/c2ccc(C)cc2)C(C#N)(C#N)C1(OC)OC (stereo not given)	RecA splice inh 58.7 (no result: Mtb hypoxia inh) | GFP chromophore inactive
COc1ccc(-c2oc(NC(=O)CCl)c(C#N)c2-c2ccc(OC)cc2)cc1	RecA splice inh 90 | GFP chromophore 1.4
Cc1[nH]n(-c2ccccc2)c(=O)c1C(C[N+](=O)[O-])c1ccc(Cl)cc1 (stereo not given)	RecA splice inh 81.9 (no result: UGM FP inh) | GFP chromophore 15.2
CC[n+]1ccc2cc(OC)c(OC)cc2c1Cc1ccc(OC)c(OC)c1	RecA splice inh 50.6 (no result: Mtb hypoxia inh) | GFP chromophore inactive
COc1cc2c(cc1OC)-c1c(OC)c(OC)cc3c1C(C2)[N+](C)(C)CC3 (stereo not given)	none (no result: UGM FP inh, RecA splice inh, Rv3671c inh, FadD28 FP inh)
COc1ccc(C(C)=NNC(=O)CNC(=O)c2cccs2)cc1	none (no result: UGM FP inh, RecA splice inh, Rv3671c inh, FadD28 FP inh)
Cc1ccc(-c2nc(Nc3cccc(O)c3)c3ccccc3n2)cc1	none
COc1ccc(/C=C2/C(=O)N(c3ccccc3)N=C2C)cc1Br	RecA splice inh 45.1 | GFP chromophore 8.04
C/C(CC(=O)Nc1ccccn1)=N\NC(=O)c1ccncc1	RecA splice inh 85 (no result: Mtb hypoxia inh, FadD28 FP inh) | GFP chromophore 6.8
NC(=O)c1ccc(-n2nnnc2SCC(=O)c2ccc(O)c(O)c2)cc1	none
Cc1[nH]n(-c2ccccc2)c(=O)c1C(C[N+](=O)[O-])c1ccc(F)cc1 (stereo not given)	RecA splice inh 76.4 | GFP chromophore 22.4
CCOC(=O)COc1ccc(C(c2c(C)[nH][nH]c2=O)c2c(C)[nH][nH]c2=O)cc1	none
Oc1ccccc1OCc1nc2ccccc2s1	none
CS(=O)(=O)c1ncc(Cl)c(C(=O)Nc2ccc(N3CCOCC3)cc2)n1	RecA splice inh 45 | GFP chromophore 38
CCOC1OC(C(=O)N2CCCCCCC2)=CC(C2CCCCC2)C1CCCO (stereo not given)	none (no result: UGM FP inh, RecA splice inh, Rv3671c inh, FadD28 FP inh)
CCc1ccc(S(=O)(=O)/N=C2\C=C(NS(=O)(=O)c3ccccc3)C(=O)c3ccccc32)cc1	RecA splice inh 34 (no result: UGM FP inh, Rv3671c inh) | GFP chromophore 4
Cc1ccc(NC2=C(N3CCCCC3)C(=O)c3ccccc3C2=O)cc1	RecA splice inh 67 | GFP chromophore 9.5
